# Results as given in ChEMBL document CHEMBL3988442, “University of Dundee, Small-Polar-MMV Screening Library” (2021).
# Out of some 48,000 compounds screened, about 13,000 (27%) showed an effect of 50% or more. Some of the results follow.
# Tested on: Wolbachia pipientis
# Assay: Anti-Wolbachia Cell-Based Screen
# Format: functional
# Design: scale not given: in the data most compounds retested in dose-response had high values
# Conditions: 5 µM
row,Structure (SMILES),Percent Effect
1,CN1CCCC(c2cccc(Cc3ccccc3Cl)n2)C1 (centres undefined),-5.601%
2,Cc1ccc(Cl)c(CN2CCN(C)C(C(=O)O)C2)c1F (centres undefined),102.6%
3,CCNC(=O)N[C@H]1C[C@@H](Cc2cc(CN3CCCCC3)on2)C1(C)C,1.239%
4,O=C(CSc1ccc(F)cc1)NS(=O)(=O)c1ccc2c(c1)OCCO2,-12.15%
5,N#Cc1cccc(SCCS(N)(=O)=O)c1,2.301%
6,CN1CCN(C(CNC(=O)c2ccc(Cl)cc2F)c2cccs2)CC1 (centres undefined),-14.94%
7,CCOCCCNC(=O)NC(C)c1ccc(-n2cncn2)cc1 (centres undefined),-14.96%
8,COc1ncccc1CN1CCC2(CC1)CC(OCC1CC1)CO2.O=C(O)C(F)(F)F (centres undefined),103.5%
9,CCc1nccn1C1CCCN(C(=O)c2cnc[nH]2)C1 (centres undefined),2.73%
10,CC(C)NC(=O)N1CCn2c(nnc2C2CCCN2)C1 (centres undefined),102.1%
11,CC(C)(C)n1ccc(C(=O)N2CCCC(c3ccc(C(=O)O)cc3)C2)c1 (centres undefined),-5.053%
12,CN1CCC(c2cccc(C(=O)N(C)C)n2)CC1,118.3%
13,Cc1csc(N2CCN(CCc3ccccn3)CC2C)n1 (centres undefined),3.431%
14,COc1ccc(CN2C[C@@H](CN(C)C)[C@@H](CO)C2)cc1OC,17.76%
15,CCOc1ccc2nc(CN3CCOC(CN)C3)ccc2c1 (centres undefined),8.772%
16,O=C(c1cnccn1)N1C[C@@H]2OCC(=O)N(CC3CCCCC3)[C@@H]2C1,-4.007%
17,CCCS(=O)(=O)NC1CCc2c(ccc(=O)n2CC2CC2)C1 (centres undefined),-27.38%
18,CCc1cn[nH]c1C1CCCN(C(=O)c2cc(C(C)C)on2)C1 (centres undefined),3.205%
19,N[C@H]1CN(C(=O)CCc2ccccn2)C[C@@H]1c1ccccc1,8.322%
20,COCCc1nc(CSc2ccncc2)n(C)n1,-10.21%
21,CCN(Cc1ccc2c(c1)OCCO2)C(=O)NCc1csc(C)n1,-4.508%
22,N#Cc1cccc(Cl)c1NCCc1n[nH]c(=O)[nH]1,-15.54%

row,Structure (SMILES),Percent Effect
1,CCN1CC(CN(C)Cc2nc(-c3cccc(Cl)c3)oc2C)CC1=O (centres undefined),102.8%
2,O=C(CN1CCC(N2CCNC2=O)CC1)NCC(F)(F)F,-6.225%
3,CCN(CC)C(=O)CNS(=O)(=O)c1cc(Br)ccc1F,7.808%
4,CC(=O)Nc1ccc(-c2cn(CCn3c(C)cc(C)nc3=O)nn2)cc1,-7%
5,Cc1cccnc1N1CCN(C(=O)CCc2cn3ccccc3n2)CC1,-2.508%
6,CC(=O)N1CCC2(CC1)c1ncc(-c3ccccc3)n1CCN2C(C)=O,23.35%
7,CN(C)c1nc(O)cc(C2CCN(C(=O)Cc3ccccn3)C2)n1 (centres undefined),148.4%
8,O=C1CC(c2ccccc2)C2(CCN(C(=O)c3cnccn3)CC2)N1 (centres undefined),-7.237%
9,CCS(=O)(=O)NC[C@]12COC[C@H]1CN(Cc1ccsc1)C2.O=C(O)C(F)(F)F,-7.396%
10,Cc1nc(C(NC(=O)CC(F)(F)F)c2ccc(Cl)cc2)no1 (centres undefined),0.7806%
11,Cc1ccc(C)c(-c2csc(N)c2C#N)c1,-0.8217%
12,Cc1noc(C)c1CCCNC(=O)Nc1ccc2c(c1)CC(=O)N2,-4.957%
13,Cc1[nH]ccc1C(=O)N1CCCC(c2nccn2Cc2cscn2)C1 (centres undefined),-11.42%
14,CC(C)(C)C(=O)N1CCC(c2nc(O)cc(-c3ccncc3)n2)CC1,112.4%
15,CN(C)CCN1CCCC12CCN(C(=O)c1cccn1C)CC2.O=C(O)C(F)(F)F.O=C(O)C(F)(F)F,-18.28%
16,CN(C)c1ncc(-c2cc(C(=O)NCCO)n(CC3CC3)c2)cn1.O=C(O)C(F)(F)F,116.5%
17,O=C(Cc1ccccc1)N1CCC2(CC(=O)N(c3ccsc3)C2)C1 (centres undefined),4.465%
18,Cc1noc(C(C)Nc2ccc(N3CCOCC3)cc2C)n1 (centres undefined),200.3%
19,CCN(CC)C1CCN(c2ncnc3c2CCN(C(=O)C2CC2)C3)C1 (centres undefined),-6.613%
20,CCOc1cc(F)ccc1NS(=O)(=O)c1cc(C)c(C(=O)O)s1,9.69%
21,CC1CN(CC(=O)NCc2cccs2)CCN1c1nccs1 (centres undefined),105.4%
22,Cc1nnc(CNC(=O)CC2CCc3ccccc32)o1 (centres undefined),1.636%

row,Structure (SMILES),Percent Effect
1,NC(=O)CN1C(=O)CO[C@H]2CN(Cc3ccc(C(F)(F)F)cc3)C[C@H]21,-2.639%
2,NCCc1c(-c2ccc(F)cc2)[nH][nH]c1=O,105.4%
3,CSCc1noc(CNC(=O)c2cc(C)c(C)[nH]c2=O)n1,-3.67%
4,CCc1[nH]c2c(CNc3cc(C)nc(NC)n3)cc(C)cc2c1C,7.086%
5,O=C(O)C(F)(F)F.O=C(c1cocn1)N1CCC2(CC1)COC(COCc1ccccn1)C2 (centres undefined),-10.48%
6,CC(=O)NC1CCCN(C(=O)Nc2cnc3c(cnn3C(C)C)c2)C1 (centres undefined),-1.693%
7,CN1CC2(CCN(C(=O)CCCOCc3ccccc3)C2)OC1=O (centres undefined),107.9%
8,Cc1nc(O)cc(C2CCCN(C(=O)c3cccc(N(C)C)c3)C2)n1 (centres undefined),2.27%
9,CC1(c2cc[nH]n2)CCN(C(=O)c2ccc(Cl)cc2)CC1,120.3%
10,CN(C)c1ccc(C2CCN(c3cnccn3)CC2)nc1,110.3%
11,COCC1CN(CC2CCOCC2)Cc2cn(CC3CCCC3)nc21 (centres undefined),-7.587%
12,Cc1nc(-c2ccccc2C)n(CC(=O)NC2CCCC2)n1,83.22%
13,Cc1n[nH]c(C)c1NC(=O)CN1CCc2c(nc(C3CC3)n2C)C1,10.04%
14,CS(=O)(=O)c1ccc(NC(=O)CSc2ccc3c(c2)CCC3)cn1,7.446%
15,CC(C)Oc1cc(N2CCN(Cc3ccsc3)C(CCO)C2)nc(N)n1 (centres undefined),-3.773%
16,Clc1ccccc1C1(c2ccnc(-c3ncccn3)n2)CCNCC1,-1.363%
17,CCc1nnc2n1CCN(C(=O)c1cc3cc(C)ccc3[nH]1)C2,89.42%
18,COc1cccc(C(=O)N2CCC3(CCC(=O)N(C(C)C)C3)CC2)c1C,-8.72%
19,O=C(NCC1CC1)C1=NOC2(CCN(Cc3ccc(Cl)c(F)c3)C2)C1 (centres undefined),0.8389%
20,Cc1nnc2n1CCN(CC(=O)NC(C)c1cccc3ccccc13)C2 (centres undefined),-6.251%
